Assay results: the supplement of paper PMC6522484
± gives the standard deviation of the averaged measurements.

Assays:
DLD1 [1] = assay: cell viability (CellTiter-Glo) relative to plate median (fraction of plate median); higher = more viable cells; conditions: 5 µM; treatment time 24 h; reporter: 7TFP
Outline: (§1)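 Values are well luminescence normalised to the plate median, from either a firefly luciferase or a CellTiterGlo readout on parallel plates. The cells, colorectal cancer lines stably transduced with lentiviral 7TFP or TCF4/Wnt firefly luciferase reporters, were treated with library compounds at a final 5 µM for 24 h. The mean of two independent replicates is listed.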

HCT116 = assay: as above; conditions: 5 µM; treatment time 24 h; reporter: TCF4/Wnt
Outline: as §1

SW480 [2] = assay: as above; conditions: 5 µM; treatment time 24 h; reporter: 7TFP
Outline: as §1

DLD1 [3] = assay: TCF/Wnt firefly luciferase reporter signal relative to plate median (fraction of plate median); higher = higher Wnt reporter signal; conditions: 5 µM; treatment time 24 h; reporter: 7TFP
Outline: as §1

SW480 [4] = assay: as above; conditions: 5 µM; treatment time 24 h; reporter: 7TFP
Outline: as §1

SMILES	cell viability (DLD1 [1])	cell viability (HCT116)	cell viability (SW480 [2])	TCF/Wnt firefly luciferase reporter signal (DLD1 [3])	TCF/Wnt firefly luciferase reporter signal (SW480 [4])
COc1c(-c2ccccc2)oc2c(ccc3occc32)c1=O	1.03 ± 0.035	1.09 ± 0.078	1.03 ± 0.021	1.09 ± 0.078	1.05 ± 0.014
Fc1ccc(C(c2ccc(F)cc2)N2CCN(C/C=C/c3ccccc3)CC2)cc1	1.06 ± 0.042	0.962 ± 0.069	1.06 ± 0.057	0.961 ± 0.18	0.917 ± 0.016
Cc1cc(C(C)(C)C)cc(C)c1CC1=NCCN1	1.095 ± 0.0071	1.06 ± 0.035	1.07 ± 0.057	0.9565 ± 0.0064	0.991 ± 0.098
C=C1C2=CC(=O)O[C@@H](c3ccoc3)[C@]2(C)CC[C@@H]1[C@@]1(C)C=CC(=O)C(C)(C)[C@@H]1CC(=O)OC	1.14 ± 0.071	1.2 ± 0.092	1.12 ± 0.05	1.01 ± 0.1	0.987 ± 0.033
COc1cc(OC)c2c(=O)c(-c3ccccc3)c(C)oc2c1OC	1.07 ± 0.15	1.05 ± 0.078	1.01 ± 0.052	1 ± 0.069	0.9545 ± 0.00071
CN(C)CCCN1c2ccccc2Sc2ccc(C(F)(F)F)cc21	1.07 ± 0.17	0.993 ± 0.081	1.04 ± 0.028	0.957 ± 0.034	0.959 ± 0.17
NCCCCC(=O)O	0.9365 ± 0.0021	0.981 ± 0.098	1.03 ± 0.021	1.06 ± 0.19	0.9645 ± 0.00071
COCCOC(=O)C1=C(C)NC(C)=C(C(=O)OC(C)C)C1c1cccc([N+](=O)[O-])c1 (stereo not given)	0.9 ± 0.1	0.916 ± 0.16	0.858 ± 0.11	0.967 ± 0.089	1.12 ± 0.11
COC(=O)C1=CO[C@@H](O[C@@H]2O[C@H](CO)[C@@H](O)[C@H](O)[C@H]2O)[C@@H]2[C@@H](C)CC(=O)[C@]12O	0.871 ± 0.067	0.88 ± 0.17	0.988 ± 0.06	1.04 ± 0.19	1.08 ± 0.035
C#CCN(C)Cc1ccccc1	0.947 ± 0.053	1.08 ± 0.042	0.943 ± 0.0099	1.14 ± 0.014	1.03 ± 0.05
CC(C)(CO)C(O)C(=O)NCCCO (stereo not given)	1.05 ± 0.16	1.06 ± 0.028	1.07 ± 0.064	0.992 ± 0.068	0.978 ± 0.074
C[C@@H]1CC(=O)c2c(ccc3c2C(=O)c2cccc(O)c2C3=O)C1 [Ochromycinone (Isoform B, compound ID 7489)]	1.1 ± 0.035	1	0.991 ± 0.028	0.781 ± 0.1	0.867 ± 0.047
O=C1c2ccccc2C(=O)c2c(Cl)cccc21 [Chloro-Anthraquinone]	1.01 ± 0.027	0.993 ± 0.024	0.974 ± 0.017	1.03 ± 0.16	0.944 ± 0.14
O=c1cc(CO)occ1O [Kojic acid (Biofocus)]	0.943 ± 0.08	1.02 ± 0.083	0.994 ± 0.093	1.21 ± 0.13	1.12 ± 0.035
NC(=O)c1cccc(N)c1	0.983 ± 0.039	1.01 ± 0.062	0.9685 ± 0.0035	0.959 ± 0.13	0.853 ± 0.09
Nc1ccccc1C(=O)CC(N)C(=O)O (stereo not given)	1.01	1.05 ± 0.1	0.994 ± 0.023	1.31 ± 0.05	1.08 ± 0.014
O=c1cc(-c2ccccc2O)oc2cc(O)ccc12	1.01 ± 0.069	1.02 ± 0.094	0.976 ± 0.025	1.17 ± 0.042	1.23 ± 0.085

SMILES	cell viability (DLD1 [1])	cell viability (HCT116)	cell viability (SW480 [2])	TCF/Wnt firefly luciferase reporter signal (DLD1 [3])	TCF/Wnt firefly luciferase reporter signal (SW480 [4])
N=C(N)NC(=N)Nc1ccccc1	0.96 ± 0.014	0.969 ± 0.034	0.958 ± 0.021	0.946 ± 0.052	0.99 ± 0.015
C[N+]1(CCCCC[N+]2(C)CCCC2)CCCC1	0.998 ± 0.018	1.01 ± 0.039	0.995 ± 0.064	0.888 ± 0.21	0.98 ± 0.071
COc1cc2c(cc1OC)-c1cc3ccc(OC)c(OC)c3c[n+]1CC2	0.983 ± 0.067	0.896 ± 0.16	0.949 ± 0.054	1.105 ± 0.0071	1.01 ± 0.073
CNCCc1ccccn1	0.835 ± 0.059	0.979 ± 0.086	0.958 ± 0.027	1.08 ± 0.21	1.1 ± 0.05
C=C1C2CC[C@@]3(C)[C@H](c4ccoc4)OC(=O)C[C@]13O[C@H]1CC(O)C(C)(C)C(CC(=O)OC)[C@@]21C (stereo partly drawn) [3alpha-HYDROXY-3-DEOXYANGOLENSIC ACID METHYL ESTER]	1.01 ± 0.049	0.943 ± 0.081	1.02 ± 0.059	1.05 ± 0.05	0.968 ± 0.06
COc1ccc(-c2cc(=O)c3c(OC)c(OC)c(OC)cc3o2)cc1OC	1.01 ± 0.022	1.055 ± 0.0071	1.015 ± 0.0071	1.07 ± 0.13	1.15 ± 0.16
C=C1C[C@]23C[C@@]1(O)CC[C@H]2[C@@]12C=C[C@H](O)[C@@](C)(C(=O)O1)[C@H]2[C@@H]3C(=O)O	1.03 ± 0.014	1.08 ± 0.05	1.02 ± 0.052	0.88 ± 0.0028	0.869 ± 0.14
OCCN1C[C@H](O)[C@@H](O)[C@H](O)[C@H]1CO	0.86 ± 0.15	0.957 ± 0.19	0.97 ± 0.025	0.954 ± 0.11	0.988 ± 0.06
Cc1cc(=O)oc2cc(O)c(O)cc12	0.951 ± 0.035	0.886 ± 0.071	0.98 ± 0.057	0.711 ± 0.25	1.085 ± 0.0071
COc1ccc(C(=O)Oc2ccc(/C=N/NC(N)=O)cc2)cc1 [Anthramycin derivative (C16H15N3O4)]	1.2 ± 0.2	0.991 ± 0.07	1.02 ± 0.071	0.938 ± 0.12	1.05 ± 0.028
COC(=O)CC1C(C)(C)C(OC(C)=O)[C@@H]2[C@@H](OC(C)=O)[C@]34O[C@@]2(O)[C@]1(C)C3CC[C@]1(C)C4=CC(=O)O[C@H]1c1ccoc1 (stereo not given in full)	1.02 ± 0.11	1.02 ± 0.098	1.04	1.01 ± 0.061	0.992 ± 0.026
NNC(=O)c1ccncc1	0.952 ± 0.018	0.959 ± 0.049	0.984 ± 0.051	0.8925 ± 0.00071	1.03 ± 0.028
O=C1[C@@H]2CCCN2C(=O)[C@@H]2CCCN12 [Cyclo(Prolylprolyl)]	0.978 ± 0.0071	1.03 ± 0.065	0.9595 ± 0.0078	0.811 ± 0.15	1.01 ± 0.05
COc1cc2ccc(=O)oc2c(O)c1O	0.945 ± 0.077	0.908 ± 0.061	0.966 ± 0.062	1.04 ± 0.042	0.9995 ± 0.00071
C/C=C/C1=CC(=O)[C@@H](O)[C@@H]1O [Terrein]	0.964 ± 0.066	1.03 ± 0.014	0.986 ± 0.011	1.25 ± 0.085	1.1 ± 0.11
COCCCOc1cc(C[C@@H](C[C@H](N)[C@@H](O)C[C@H](C(=O)NCC(C)(C)C(N)=O)C(C)C)C(C)C)ccc1OC	0.99 ± 0.029	0.962 ± 0.068	0.974 ± 0.0057	0.991 ± 0.07	1.07 ± 0.021
CC(=O)Oc1ccc(C(c2ccc(OC(C)=O)cc2)c2ccccn2)cc1	0.806 ± 0.057	0.931 ± 0.15	1.1 ± 0.092	0.65 ± 0.098	1.03 ± 0.085
